Measured values taken from the supplement of paper PMC11732987, “Enantioselective OTUD7B fragment discovery through chemoproteomics screening and high-throughput optimisation” (Communications Chemistry, 2025).

Assays:
Test in all cases: log2 ratio of Biotin-Ahx-Ub-VS probe labelling (fragment/DMSO); higher = less target engagement (more negative = stronger competition), active = hit call of the paper (q ≤ 0.05, log2 ratio ≤ -1)
Settings in all cases: compound concentration: 200 uM; treatment time: 3 h
[1] = biological target: T1, USP42 (UniProt Q9H9J4)
T1 sequence (whole entry): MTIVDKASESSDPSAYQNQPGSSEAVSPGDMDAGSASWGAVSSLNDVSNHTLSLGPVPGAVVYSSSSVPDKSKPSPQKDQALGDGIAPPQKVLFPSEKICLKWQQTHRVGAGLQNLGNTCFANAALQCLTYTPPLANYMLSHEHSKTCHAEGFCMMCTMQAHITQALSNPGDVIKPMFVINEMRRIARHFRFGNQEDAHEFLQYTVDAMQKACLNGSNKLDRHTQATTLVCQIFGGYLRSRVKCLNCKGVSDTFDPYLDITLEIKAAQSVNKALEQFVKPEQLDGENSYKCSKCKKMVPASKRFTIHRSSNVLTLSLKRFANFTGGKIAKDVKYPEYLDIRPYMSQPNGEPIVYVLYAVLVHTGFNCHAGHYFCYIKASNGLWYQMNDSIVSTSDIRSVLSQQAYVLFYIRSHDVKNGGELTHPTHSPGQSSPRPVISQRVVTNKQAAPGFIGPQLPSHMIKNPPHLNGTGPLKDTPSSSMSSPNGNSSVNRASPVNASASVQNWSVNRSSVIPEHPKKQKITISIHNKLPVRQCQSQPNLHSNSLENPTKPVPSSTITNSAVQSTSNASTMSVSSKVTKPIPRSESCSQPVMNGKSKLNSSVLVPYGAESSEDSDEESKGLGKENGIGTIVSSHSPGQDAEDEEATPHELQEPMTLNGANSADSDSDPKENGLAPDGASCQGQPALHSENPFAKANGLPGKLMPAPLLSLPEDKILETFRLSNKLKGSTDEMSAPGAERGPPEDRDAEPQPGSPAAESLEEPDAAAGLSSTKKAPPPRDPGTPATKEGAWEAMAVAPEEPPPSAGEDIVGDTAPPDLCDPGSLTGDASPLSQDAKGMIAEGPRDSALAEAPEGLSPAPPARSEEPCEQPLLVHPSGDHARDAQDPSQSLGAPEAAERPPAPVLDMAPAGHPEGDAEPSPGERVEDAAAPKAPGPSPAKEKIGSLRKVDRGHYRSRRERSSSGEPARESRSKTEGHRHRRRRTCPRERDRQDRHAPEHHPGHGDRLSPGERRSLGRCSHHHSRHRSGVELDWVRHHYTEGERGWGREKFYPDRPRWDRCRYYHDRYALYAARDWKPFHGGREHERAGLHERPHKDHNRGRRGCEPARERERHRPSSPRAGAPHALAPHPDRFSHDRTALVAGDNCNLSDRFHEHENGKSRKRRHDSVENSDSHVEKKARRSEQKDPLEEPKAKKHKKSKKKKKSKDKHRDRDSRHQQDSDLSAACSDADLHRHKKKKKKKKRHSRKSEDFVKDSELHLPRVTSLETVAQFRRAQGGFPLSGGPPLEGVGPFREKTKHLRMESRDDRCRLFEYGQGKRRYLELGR
Summary of the method: (§1)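 Each value is an average log2 ratio of fragment to vehicle, tested by unpaired t-test. The underlying Spectronaut label-free quantities were global-median-normalised, and only proteins with ≥2 unique peptides were included. Triplicate HEK293T lysate samples (495 µg) were exposed to fragment at 200 µM or vehicle for 3 h, then to Biotin-Ahx-Ub-VS at 0.5 µM final for 1 h, before NeutrAvidin enrichment of labelled DUBs, LysC and trypsin digestion, and diaPASEF LC-MS/MS.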

[2] = biological target: USP46 (UniProt P62068)
Chain of USP46 (P62068 whole entry): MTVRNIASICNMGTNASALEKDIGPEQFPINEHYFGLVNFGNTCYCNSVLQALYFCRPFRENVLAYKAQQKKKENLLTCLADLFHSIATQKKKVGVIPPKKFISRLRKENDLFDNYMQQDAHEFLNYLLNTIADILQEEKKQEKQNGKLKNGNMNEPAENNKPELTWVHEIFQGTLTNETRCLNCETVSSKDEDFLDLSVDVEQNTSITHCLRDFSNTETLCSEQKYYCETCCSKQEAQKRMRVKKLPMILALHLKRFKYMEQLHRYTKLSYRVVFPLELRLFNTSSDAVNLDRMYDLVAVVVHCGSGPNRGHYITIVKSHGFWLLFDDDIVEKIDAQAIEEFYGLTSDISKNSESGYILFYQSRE
Summary of the method: as §1

[3] = biological target: T2, USP47 (UniProt Q96K76)
T2 sequence (whole entry): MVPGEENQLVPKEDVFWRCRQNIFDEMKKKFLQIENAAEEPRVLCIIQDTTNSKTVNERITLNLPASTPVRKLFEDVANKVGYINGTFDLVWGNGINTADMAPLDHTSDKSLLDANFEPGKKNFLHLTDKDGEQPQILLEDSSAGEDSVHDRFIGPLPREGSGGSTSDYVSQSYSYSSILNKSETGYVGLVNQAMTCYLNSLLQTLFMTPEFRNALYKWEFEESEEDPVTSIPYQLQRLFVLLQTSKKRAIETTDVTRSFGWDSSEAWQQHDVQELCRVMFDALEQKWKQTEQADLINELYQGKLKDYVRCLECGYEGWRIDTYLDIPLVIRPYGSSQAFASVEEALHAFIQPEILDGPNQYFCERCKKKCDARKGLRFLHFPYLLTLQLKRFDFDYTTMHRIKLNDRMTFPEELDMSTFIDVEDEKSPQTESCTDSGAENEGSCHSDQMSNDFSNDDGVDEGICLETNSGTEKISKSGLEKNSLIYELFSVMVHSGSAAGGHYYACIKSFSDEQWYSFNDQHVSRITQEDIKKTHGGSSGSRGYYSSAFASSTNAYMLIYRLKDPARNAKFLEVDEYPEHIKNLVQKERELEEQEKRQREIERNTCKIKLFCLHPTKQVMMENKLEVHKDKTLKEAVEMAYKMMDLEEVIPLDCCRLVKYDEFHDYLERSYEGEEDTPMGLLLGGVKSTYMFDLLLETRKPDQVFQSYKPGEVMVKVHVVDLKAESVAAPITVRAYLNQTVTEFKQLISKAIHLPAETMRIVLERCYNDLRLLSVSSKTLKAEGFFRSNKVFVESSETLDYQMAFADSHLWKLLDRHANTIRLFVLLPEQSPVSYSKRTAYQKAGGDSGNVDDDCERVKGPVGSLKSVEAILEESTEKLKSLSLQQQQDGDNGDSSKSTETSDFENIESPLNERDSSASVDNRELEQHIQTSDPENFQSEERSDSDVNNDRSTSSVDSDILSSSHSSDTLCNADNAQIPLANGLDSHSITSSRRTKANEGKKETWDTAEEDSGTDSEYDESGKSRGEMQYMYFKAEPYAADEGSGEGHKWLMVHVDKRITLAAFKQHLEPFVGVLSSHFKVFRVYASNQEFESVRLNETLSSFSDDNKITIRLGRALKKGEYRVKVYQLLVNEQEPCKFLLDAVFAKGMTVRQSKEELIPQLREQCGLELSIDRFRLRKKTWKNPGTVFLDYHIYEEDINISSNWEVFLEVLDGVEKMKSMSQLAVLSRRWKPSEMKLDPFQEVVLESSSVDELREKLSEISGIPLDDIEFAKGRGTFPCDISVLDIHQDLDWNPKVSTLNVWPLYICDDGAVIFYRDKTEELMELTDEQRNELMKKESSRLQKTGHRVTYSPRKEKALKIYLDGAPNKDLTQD
Summary of the method: as §1

[4] = biological target: T3, USP48 (UniProt Q86UV5)
T3 sequence (whole entry): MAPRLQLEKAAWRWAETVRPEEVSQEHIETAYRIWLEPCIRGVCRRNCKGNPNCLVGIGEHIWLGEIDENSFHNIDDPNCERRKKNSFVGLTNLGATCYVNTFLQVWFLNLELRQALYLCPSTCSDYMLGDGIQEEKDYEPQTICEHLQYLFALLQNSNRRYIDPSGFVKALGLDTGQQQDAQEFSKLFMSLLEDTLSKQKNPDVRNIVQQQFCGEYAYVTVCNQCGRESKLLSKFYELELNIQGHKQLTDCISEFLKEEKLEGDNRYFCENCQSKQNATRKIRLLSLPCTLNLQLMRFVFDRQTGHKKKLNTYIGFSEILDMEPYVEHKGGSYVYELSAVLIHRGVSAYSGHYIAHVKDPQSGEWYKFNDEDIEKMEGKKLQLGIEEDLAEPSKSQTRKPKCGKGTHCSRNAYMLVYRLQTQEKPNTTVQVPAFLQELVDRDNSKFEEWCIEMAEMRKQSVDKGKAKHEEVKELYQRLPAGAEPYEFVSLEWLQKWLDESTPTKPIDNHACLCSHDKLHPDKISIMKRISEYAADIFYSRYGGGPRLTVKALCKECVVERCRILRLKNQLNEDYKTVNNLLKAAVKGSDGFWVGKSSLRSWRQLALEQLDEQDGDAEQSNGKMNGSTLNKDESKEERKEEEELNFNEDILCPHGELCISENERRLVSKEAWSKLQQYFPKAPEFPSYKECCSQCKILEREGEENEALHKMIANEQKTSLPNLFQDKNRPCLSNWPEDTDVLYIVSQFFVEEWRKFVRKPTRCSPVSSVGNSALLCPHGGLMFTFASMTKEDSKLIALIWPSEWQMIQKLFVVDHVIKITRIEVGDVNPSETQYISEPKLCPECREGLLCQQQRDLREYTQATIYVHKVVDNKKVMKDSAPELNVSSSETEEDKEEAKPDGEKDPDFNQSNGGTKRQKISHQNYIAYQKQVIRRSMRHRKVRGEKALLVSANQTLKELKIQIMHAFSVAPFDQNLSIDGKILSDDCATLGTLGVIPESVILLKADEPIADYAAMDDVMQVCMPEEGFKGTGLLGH
Summary of the method: as §1

[5] = biological target: T4, USP5 (UniProt P45974)
T4 sequence (whole entry): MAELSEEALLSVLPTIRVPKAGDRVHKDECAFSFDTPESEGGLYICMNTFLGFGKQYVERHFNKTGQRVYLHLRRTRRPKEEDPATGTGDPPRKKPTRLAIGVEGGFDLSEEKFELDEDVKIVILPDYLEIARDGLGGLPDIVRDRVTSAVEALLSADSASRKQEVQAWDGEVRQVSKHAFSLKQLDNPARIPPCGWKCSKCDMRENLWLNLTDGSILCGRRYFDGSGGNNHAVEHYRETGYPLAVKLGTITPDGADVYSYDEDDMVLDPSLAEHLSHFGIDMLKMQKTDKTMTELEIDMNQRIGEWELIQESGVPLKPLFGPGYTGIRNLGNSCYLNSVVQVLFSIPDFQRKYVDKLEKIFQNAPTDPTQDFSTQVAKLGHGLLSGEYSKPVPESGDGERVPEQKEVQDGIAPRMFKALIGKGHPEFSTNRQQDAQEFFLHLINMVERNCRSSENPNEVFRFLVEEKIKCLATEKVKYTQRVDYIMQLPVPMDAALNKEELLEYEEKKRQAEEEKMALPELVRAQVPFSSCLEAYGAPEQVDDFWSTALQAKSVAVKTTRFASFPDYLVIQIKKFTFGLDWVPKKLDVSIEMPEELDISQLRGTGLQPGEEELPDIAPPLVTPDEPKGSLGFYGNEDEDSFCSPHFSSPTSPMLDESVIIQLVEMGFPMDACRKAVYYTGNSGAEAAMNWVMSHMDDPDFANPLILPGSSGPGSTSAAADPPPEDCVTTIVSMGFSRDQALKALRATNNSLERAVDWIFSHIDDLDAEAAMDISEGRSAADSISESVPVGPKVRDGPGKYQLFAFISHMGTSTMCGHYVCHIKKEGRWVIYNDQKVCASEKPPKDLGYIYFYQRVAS
Summary of the method: as §1

[6] = biological target: USP54 (UniProt Q70EL1)
Chain of USP54 (Q70EL1 whole entry): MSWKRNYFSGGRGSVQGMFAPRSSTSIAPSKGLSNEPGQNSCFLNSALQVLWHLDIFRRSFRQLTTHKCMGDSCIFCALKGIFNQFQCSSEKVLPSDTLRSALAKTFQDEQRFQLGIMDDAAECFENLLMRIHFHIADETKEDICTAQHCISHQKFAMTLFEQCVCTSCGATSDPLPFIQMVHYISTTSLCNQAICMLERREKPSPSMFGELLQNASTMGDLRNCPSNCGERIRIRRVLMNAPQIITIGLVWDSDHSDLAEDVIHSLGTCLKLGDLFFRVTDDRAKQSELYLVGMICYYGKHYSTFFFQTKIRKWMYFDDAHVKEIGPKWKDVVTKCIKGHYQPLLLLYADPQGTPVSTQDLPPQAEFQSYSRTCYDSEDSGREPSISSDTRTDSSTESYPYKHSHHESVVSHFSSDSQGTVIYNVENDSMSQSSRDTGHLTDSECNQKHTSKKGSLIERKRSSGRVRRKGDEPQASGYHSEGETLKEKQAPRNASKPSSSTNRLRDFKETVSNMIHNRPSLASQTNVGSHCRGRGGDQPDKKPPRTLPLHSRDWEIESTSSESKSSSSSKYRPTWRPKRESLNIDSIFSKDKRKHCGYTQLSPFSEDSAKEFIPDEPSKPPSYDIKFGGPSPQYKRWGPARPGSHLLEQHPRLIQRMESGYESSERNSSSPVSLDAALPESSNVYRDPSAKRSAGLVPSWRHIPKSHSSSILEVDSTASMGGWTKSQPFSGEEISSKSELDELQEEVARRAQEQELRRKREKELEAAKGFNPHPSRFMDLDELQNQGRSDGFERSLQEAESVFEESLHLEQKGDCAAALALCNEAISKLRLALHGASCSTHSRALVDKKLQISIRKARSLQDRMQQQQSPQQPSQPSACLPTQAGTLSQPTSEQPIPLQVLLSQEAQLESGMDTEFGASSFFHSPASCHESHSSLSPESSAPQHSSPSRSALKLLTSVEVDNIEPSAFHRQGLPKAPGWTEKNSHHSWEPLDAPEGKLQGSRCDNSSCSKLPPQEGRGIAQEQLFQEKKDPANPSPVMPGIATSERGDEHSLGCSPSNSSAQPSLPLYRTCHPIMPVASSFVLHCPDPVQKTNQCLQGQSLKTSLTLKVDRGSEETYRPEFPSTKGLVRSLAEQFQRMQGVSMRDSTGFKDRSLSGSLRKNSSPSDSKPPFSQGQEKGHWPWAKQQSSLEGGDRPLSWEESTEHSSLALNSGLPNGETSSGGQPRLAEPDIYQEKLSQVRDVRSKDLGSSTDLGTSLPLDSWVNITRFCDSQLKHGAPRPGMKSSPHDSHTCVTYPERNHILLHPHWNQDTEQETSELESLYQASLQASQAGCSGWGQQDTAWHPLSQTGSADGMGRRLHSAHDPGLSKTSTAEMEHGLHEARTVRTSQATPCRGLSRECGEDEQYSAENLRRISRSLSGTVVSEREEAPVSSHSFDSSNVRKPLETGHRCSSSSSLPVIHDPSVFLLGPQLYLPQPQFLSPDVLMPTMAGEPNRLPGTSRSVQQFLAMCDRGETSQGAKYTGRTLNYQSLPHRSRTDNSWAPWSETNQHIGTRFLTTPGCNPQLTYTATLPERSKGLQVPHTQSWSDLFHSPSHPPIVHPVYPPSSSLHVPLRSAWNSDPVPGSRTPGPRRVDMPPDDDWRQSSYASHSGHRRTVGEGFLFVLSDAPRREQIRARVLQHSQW
Summary of the method: as §1

[7] = biological target: USP7 (UniProt Q93009)
Chain of USP7 (Q93009 whole entry, looked up): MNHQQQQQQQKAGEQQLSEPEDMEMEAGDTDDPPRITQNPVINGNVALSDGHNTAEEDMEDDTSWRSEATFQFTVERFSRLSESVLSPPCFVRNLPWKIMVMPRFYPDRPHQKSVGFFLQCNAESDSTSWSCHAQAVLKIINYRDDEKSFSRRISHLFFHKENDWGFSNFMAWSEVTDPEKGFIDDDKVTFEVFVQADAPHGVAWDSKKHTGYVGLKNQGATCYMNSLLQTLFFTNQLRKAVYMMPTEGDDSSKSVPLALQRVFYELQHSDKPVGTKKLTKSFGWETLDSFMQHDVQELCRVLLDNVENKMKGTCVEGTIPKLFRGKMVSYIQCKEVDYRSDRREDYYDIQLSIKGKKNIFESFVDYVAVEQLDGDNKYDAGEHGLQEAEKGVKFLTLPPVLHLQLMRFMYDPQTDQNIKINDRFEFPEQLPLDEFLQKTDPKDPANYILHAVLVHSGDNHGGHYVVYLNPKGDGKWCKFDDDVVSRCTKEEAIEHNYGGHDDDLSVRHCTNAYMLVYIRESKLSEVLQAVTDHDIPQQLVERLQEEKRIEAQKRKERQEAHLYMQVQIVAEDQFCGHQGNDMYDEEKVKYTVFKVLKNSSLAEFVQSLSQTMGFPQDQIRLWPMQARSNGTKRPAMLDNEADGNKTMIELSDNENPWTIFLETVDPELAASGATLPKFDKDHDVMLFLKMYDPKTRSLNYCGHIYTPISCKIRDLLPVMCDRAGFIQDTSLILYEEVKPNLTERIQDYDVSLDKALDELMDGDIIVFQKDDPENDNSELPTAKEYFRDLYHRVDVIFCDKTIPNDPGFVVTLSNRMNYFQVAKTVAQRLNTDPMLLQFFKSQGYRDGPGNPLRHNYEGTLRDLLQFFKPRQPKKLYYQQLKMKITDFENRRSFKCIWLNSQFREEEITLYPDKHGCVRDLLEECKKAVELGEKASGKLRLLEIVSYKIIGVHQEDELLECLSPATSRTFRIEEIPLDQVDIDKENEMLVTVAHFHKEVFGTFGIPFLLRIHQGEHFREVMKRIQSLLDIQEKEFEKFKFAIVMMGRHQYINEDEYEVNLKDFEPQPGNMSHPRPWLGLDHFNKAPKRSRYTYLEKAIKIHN
Summary of the method: as §1

[8] = biological target: T5, USP8 (UniProt P40818)
T5 sequence (whole entry): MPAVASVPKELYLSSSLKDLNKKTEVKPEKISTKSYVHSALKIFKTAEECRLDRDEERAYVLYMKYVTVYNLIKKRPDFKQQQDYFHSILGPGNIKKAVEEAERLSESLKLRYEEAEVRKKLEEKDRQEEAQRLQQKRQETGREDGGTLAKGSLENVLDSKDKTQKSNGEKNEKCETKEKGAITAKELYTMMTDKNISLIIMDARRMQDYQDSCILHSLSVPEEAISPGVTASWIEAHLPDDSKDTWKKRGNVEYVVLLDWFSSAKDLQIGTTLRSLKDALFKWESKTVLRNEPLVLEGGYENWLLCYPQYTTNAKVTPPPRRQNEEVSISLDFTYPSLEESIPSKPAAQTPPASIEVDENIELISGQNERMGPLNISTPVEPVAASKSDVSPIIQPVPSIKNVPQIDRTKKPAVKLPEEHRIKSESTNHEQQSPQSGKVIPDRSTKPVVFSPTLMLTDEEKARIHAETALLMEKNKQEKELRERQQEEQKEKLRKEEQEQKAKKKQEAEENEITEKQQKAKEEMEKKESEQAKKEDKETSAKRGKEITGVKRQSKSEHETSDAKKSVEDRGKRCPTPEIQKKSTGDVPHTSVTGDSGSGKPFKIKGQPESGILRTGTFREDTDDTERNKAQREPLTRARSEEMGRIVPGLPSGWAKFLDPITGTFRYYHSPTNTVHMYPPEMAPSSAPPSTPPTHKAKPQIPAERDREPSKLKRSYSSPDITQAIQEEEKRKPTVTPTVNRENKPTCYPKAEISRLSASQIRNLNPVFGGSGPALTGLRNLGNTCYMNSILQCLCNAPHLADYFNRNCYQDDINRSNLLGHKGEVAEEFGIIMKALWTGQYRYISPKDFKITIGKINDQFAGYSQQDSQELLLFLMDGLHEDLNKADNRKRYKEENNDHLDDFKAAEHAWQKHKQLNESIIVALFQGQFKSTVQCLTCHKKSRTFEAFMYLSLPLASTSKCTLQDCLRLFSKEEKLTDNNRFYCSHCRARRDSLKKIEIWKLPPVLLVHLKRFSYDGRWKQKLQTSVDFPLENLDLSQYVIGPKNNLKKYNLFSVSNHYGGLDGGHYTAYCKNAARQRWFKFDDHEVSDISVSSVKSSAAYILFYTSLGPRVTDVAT
Summary of the method: as §1

[9] = biological target: USP9X (UniProt Q93008)
Summary of the method: as §1

[10] = biological target: UniProt O00487
Chain of UniProt O00487 (O00487 whole entry): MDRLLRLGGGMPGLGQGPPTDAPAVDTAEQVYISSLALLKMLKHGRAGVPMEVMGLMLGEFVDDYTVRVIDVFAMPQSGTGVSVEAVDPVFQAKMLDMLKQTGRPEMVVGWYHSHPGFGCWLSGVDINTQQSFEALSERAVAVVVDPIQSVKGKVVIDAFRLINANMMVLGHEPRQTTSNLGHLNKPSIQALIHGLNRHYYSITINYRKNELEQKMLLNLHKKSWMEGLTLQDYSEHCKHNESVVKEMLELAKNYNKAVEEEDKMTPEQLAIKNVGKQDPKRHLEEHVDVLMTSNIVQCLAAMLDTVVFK
Summary of the method: as §1

Measured: log2 ratio of Biotin-Ahx-Ub-VS probe labelling

O=C(CCl)N1CCC(c2nc3ccccc3o2)CC1
inactive: [1] -0.0372 | [2] -0.0557 | [3] -0.397 | [4] -0.598 | [5] 0.186 | [6] 0.726 | [7] -0.746 | [8] -0.0637 | [9] -0.351 | [10] -0.154
